High-throughput results: PubChem, Sanford-Burnham Center for Chemical Genomics
PLAP activator = activates human placental alkaline phosphatase; P05187; purified PLAP enzyme, luminescent substrate read-out; hits give high values; activation fold at 20 µM; actives 1.2% (n = 96,000); in the data active = activation fold above about 2
CYP2C9 inh = human CYP2C9 inhibition. P11712. CYP2C9 Supersomes, luciferin-H conversion, luminescence. inhibition, % at 5 µM. actives 20% (n = 96,000);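 active = blocking of liver enzyme CYP2C9 beyond about 50% at 5 µM, limit read from the data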
Target sequence (P11712 whole entry, looked up): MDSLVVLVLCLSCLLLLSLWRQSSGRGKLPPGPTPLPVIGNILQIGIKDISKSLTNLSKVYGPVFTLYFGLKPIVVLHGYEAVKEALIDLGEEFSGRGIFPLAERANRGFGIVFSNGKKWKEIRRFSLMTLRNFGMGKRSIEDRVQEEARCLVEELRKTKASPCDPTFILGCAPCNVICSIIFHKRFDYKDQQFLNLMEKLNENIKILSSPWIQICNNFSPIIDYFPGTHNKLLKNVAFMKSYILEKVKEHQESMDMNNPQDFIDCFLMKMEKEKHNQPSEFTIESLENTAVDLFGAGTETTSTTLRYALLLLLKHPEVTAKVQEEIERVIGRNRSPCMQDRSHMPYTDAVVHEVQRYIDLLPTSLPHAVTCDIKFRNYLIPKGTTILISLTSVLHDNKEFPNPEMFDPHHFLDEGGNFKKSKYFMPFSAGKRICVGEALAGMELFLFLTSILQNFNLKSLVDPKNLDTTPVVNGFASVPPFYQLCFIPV
CYP2C9 act = increases human cytochrome P450 2C9 activity. AID 1024. P11712. activation factor at 5 µM. actives 1.4% (n = 96,000). recombinant CYP2C9, luciferin-H conversion, luminescence; hits give high values; factor 1 = untreated enzyme, 0 = blocked;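 active = activation factor of 2 or more for CYP2C9 at a 5 µM dose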;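 note: 0 = sulfaphenazole-blocked wells and 1 = vehicle-only wells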
CYP2C19 activ = cytochrome P450 2C19 (human) activation | P33261 | recombinant CYP2C19, luciferin-H EGE luminescence; hits give high values; 0 = fully inhibited enzyme, 1 = untreated enzyme | activation factor at 5 µM | 96,000 tested, under 10 active;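 active = activation factor of at least 2 at 5 µM in the primary screen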;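 note: 0 = wells with 2.5 mM tranylcypromine and 1 = vehicle-only wells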
CYP2C19 inhib = blocks human cytochrome P450 2C19. actives 21% (n = 96,000). inhibition, % at 5 µM. CYP2C19 Supersomes, luciferin-H EGE luminescence, 30 min. P33261;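 active = CYP2C19 inhibition above a set limit at 5 µM in the primary screen, cut at about 50% in these data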;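 note: plate controls were negative control wells for no effect and 2.5 mM tranylcypromine positive control for full effect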
* marks the source's active call; other numbers are inactive results; x = not tested or not shown. Only some compounds are listed: those with a hit (about 31% of all), similar ones and a draw of the others.

SMILES	PLAP activator	CYP2C9 inh	CYP2C9 act	CYP2C19 activ	CYP2C19 inhib
Cc1ccc(Cl)cc1NC(=O)N[C@@H](C)C(=O)O	1	-16	1.2	1.2	-18
O=C(c1ccc(S(=O)(=O)N2CCC(c3nc4ccccc4[nH]3)CC2)cc1)N1CCOCC1	1	35	0.6	0.5	47
O=c1[nH]c2cc3c(cc2cc1C(c1nnnn1CC1CCCO1)N1CCCC1)OCO3 (stereo not given)	1.4	-10	1.1	1	4
CCN1C(=O)/C(=C/c2cccs2)N(C)C1=S	1.1	51*	0.5	0.3	67*
CC(C)c1nc(NCc2ccccc2)c(C#N)c2c1CCCC2	1	36	0.6	1.1	-8
COc1ccc(-c2cc(C(=O)N/N=C/c3sccc3C)c3ccccc3n2)c(OC)c1	1.6	88*	0.1	0.3	65*
CC(=O)Nc1cccc(NC(=O)CSc2nnnn2C)c1	0.8	21	0.8	1.1	-6
CC1=C(C(=O)OCC2CCCO2)C(c2ccccc2OC(C)C)C2=C(CC(c3ccco3)CC2=O)N1 (stereo not given)	1.6	81*	0.2	0	98*
CC1CCCC(C)N1C(=O)CSc1nnc(C2CCCCC2)o1 (stereo not given)	1.8	12	0.9	0.4	59*
O=C(CSc1nc2ccccc2[nH]1)Nc1ccccc1F	1.3	84*	0.2	0.4	64*
CCCCNCc1cc(Br)c(OCC(=O)N2CCOCC2)c(OC)c1	0.9	-2	1	1	-5
CCn1c(=O)cc(SCC(=O)N2CCN(c3ccccc3OC)CC2)c2ccccc21	1.5	-129	2.3*	0.6	43
CCC(C)c1cc(S(=O)(=O)N2CCOCC2)ccc1OC (stereo not given)	1.4	-29	1.3	0.3	69*
CCOC(=O)c1c(-c2ccco2)csc1NC(=O)CSc1nnc(N)s1	1.3	57*	0.4	0.8	20
COc1ccc(N(C(=O)COc2ccccc2OC)S(=O)(=O)c2ccc(C)cc2)cc1	0.8	52*	0.5	0.6	40
COc1cccc(C(=O)O/N=C(\N)c2ccc([N+](=O)[O-])cc2)c1	1	-96	2*	0.9	12
Cc1ccc(-n2nc(C)c(C3C(C#N)=C(N)OC4=C3C(=O)CCC4)c2Cl)cc1 (stereo not given)	1.2	53*	0.5	0.1	91*
CCCCn1c(CCC(=O)O)nc2c1c(=O)[nH]c(=O)n2CCC	1	-5	1.1	1	-3
Cc1ccc(-n2nnnc2SCC(=O)c2c(N)n(CC(C)C)c(=O)n(C)c2=O)cc1	1.2	19	0.8	0.8	22
CCNS(=O)(=O)c1ccc(C(=O)Nc2ccccc2)cc1	0.9	97*	0	1.1	-11
CNC(=S)Nc1cc(OC)ccc1OC	1	-1	1	1	3
OC(Cn1nnc2ccccc21)Cn1c(C(F)(F)F)nc2ccccc21 (stereo not given)	1	57*	0.4	0.7	35
CCOC(=O)N1CCN(C(=O)c2ccc(N(Cc3ccc(C)cc3)S(C)(=O)=O)cc2)CC1	1.6	86*	0.1	0.3	65*
C=CCC(C(=O)OC)(C(=O)OC)c1ccc([N+](=O)[O-])cn1	0.9	10	0.9	0.7	29
COC(=O)/C=C(\C)NC(=O)c1ccccc1Cl	1.1	11	0.9	0.2	80*
SMILES	PLAP activator	CYP2C9 inh	CYP2C9 act	CYP2C19 activ	CYP2C19 inhib
O=S(=O)(c1cnc[nH]1)N1CCN(c2ccc(Cl)cc2)CC1	1	81*	0.2	0	96*
O=C(c1ccc(S(=O)(=O)N2CCOCC2)cc1)N1CCCc2ccccc21	1.1	28	0.7	0.4	56*
N#CC(c1ccccc1)c1ccc(C(=O)c2ccc(F)cc2)cc1 (stereo not given)	0.4	99*	0	0.1	91*
O=C(COC(=O)c1cccs1)Nc1ccccc1	0.9	14	0.9	0.4	57*
O=C1C2CC=CCC2C(=O)N1c1ccc(OCC(O)Cn2nnc3ccccc32)cc1 (stereo not given)	1.2	40	0.6	0.8	16
CC(C)c1c(O)nc(SCc2ccccc2)[nH]c1=O	1.2	52*	0.5	0.9	5
Cc1ccc(C)c(NC(=S)NCc2cccn2C)c1	0.8	-33	1.3	0.7	29
CCn1nnc(-c2ccccc2NS(=O)(=O)c2ccc(S(=O)(=O)N(C)C3CCCCC3)cc2)n1	1.6	84*	0.2	0.8	17
Cc1ccc2nc(SCC(=O)Nc3cccc([N+](=O)[O-])c3)[nH]c2c1	1.2	90*	0.1	0.5	46
CCCN(CCC)S(=O)(=O)c1ccc(NS(=O)(=O)c2ccc(F)cc2)cc1	1.3	92*	0.1	0.5	46
CN1C(=O)c2cccc(NCCCCCCN3C(=O)c4ccccc4C3=O)c2C1=O	1	75*	0.3	0.7	32
COc1ccccc1C1(O)CCN(C(=O)c2cccs2)CC1	1	54*	0.5	0.8	18
CC1CCCCC1N1CCN(C(=O)c2cccc(F)c2)CC1 (stereo not given)	1.2	2	1	1	3
Cc1nc(SCC(=O)OCc2ccccc2)c(C#N)c(-c2ccccc2)c1C(=O)Nc1ccccc1	1.1	59*	0.4	0.8	19
Cc1ccnc(NS(=O)(=O)c2ccc(NC(=O)C34CC5CC(CC(C5)C3)C4)cc2)n1	0.9	12	0.9	1	-4
CN(Cc1ccccc1)C(=O)c1ccc2c(c1)OCCO2	1.2	-4	1	0.2	84*
O=C1CSC(c2cn(-c3ccccc3)nc2-c2cccs2)N1CC1CCCO1 (stereo not given)	1.4	80*	0.2	0.3	73*
CCCSC1=C(C#N)C(c2ccccc2OCC)CC(=O)N1 (stereo not given)	0.8	23	0.8	0.5	47
C/C(=N\OC(=O)c1cccc(C)c1)c1sc(-c2ccccc2)nc1C	1.1	40	0.6	0.5	52*
CCc1nc(N2CCC(C)CC2)c2oc3ccccc3c2n1	1.3	-2	1	1.1	-8
CNC(=O)c1[nH]cnc1C(=O)Nc1cccc(OC)c1	1.9	32	0.7	0.3	67*
COc1cc2cc(CN(CCCO)S(=O)(=O)c3ccccc3)c(=O)[nH]c2cc1OC	1.1	9	0.9	1.1	-6
COc1ccc2c(c1)CCc1cc(C(=O)N3CCN(c4ccc(N5CCOCC5)nn4)CC3)sc1-2	1.4	3	1	1	-1
O=C(CC1NCCNC1=O)OCCCc1ccccc1 (stereo not given)	0.9	-13	1.1	0.9	13
Cc1ccccc1-c1nc(CS(=O)(=O)CC(=O)NCCCN2C(C)CCCC2C)c(C)o1 (stereo not given)	1.5	26	0.7	0.8	17
CC(C)(C)n1nc2c(c1NC(=O)Cc1cccc3ccccc13)CS(=O)C2 (stereo not given)	1.2	0	1	0.9	5
O=C(O)C1CCN(C(=O)c2ccc(Cl)cc2)CC1	1	-17	1.2	1	-2
